Assays:
Experiment in all cases: log2 ratio of Biotin-Ahx-Ub-VS probe labelling (fragment/DMSO); higher = less target engagement (more negative = stronger competition), active = hit call of the paper (q ≤ 0.05, log2 ratio ≤ -1)
Conditions in all cases: compound concentration: 200 uM; treatment time: 3 h
USP42 = target: T1, USP42 (UniProt Q9H9J4)
T1 sequence (whole entry): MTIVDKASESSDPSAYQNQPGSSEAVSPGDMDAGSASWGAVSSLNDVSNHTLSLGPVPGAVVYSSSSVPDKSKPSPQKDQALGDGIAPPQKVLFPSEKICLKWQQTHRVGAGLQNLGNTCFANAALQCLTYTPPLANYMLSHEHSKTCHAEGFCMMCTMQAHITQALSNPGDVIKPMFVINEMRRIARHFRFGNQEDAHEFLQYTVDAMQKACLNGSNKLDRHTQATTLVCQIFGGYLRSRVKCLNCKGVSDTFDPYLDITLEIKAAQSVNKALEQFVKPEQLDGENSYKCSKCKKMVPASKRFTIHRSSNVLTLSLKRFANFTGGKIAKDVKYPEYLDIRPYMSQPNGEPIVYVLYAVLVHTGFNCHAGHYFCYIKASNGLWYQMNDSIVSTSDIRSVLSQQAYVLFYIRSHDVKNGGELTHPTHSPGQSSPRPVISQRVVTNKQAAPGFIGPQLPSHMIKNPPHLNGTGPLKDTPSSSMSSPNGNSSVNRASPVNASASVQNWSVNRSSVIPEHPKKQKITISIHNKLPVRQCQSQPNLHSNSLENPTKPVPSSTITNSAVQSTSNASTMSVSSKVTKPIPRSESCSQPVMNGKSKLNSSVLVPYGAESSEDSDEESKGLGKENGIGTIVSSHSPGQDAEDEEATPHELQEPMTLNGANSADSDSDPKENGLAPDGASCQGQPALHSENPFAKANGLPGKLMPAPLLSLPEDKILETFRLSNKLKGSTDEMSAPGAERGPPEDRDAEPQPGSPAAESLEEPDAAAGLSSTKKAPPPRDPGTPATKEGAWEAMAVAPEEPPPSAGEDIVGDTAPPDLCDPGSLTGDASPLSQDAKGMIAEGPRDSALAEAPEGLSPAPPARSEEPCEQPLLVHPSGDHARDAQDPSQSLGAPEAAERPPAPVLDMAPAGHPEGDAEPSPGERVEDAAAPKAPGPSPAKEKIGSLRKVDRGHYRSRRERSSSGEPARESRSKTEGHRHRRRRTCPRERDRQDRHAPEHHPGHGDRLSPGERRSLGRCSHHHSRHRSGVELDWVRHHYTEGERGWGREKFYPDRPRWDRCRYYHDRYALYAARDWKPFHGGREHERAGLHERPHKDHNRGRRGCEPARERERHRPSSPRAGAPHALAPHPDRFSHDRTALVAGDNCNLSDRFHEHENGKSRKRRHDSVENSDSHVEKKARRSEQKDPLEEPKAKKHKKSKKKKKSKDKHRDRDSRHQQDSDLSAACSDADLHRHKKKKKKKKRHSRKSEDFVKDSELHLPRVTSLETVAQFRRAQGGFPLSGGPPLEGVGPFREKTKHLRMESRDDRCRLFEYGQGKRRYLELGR
Summary of the method: (§1)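 Each value is an average log2 ratio of fragment to vehicle, tested by unpaired t-test. The underlying Spectronaut label-free quantities were global-median-normalised, and only proteins with ≥2 unique peptides were included. Triplicate HEK293T lysate samples (495 µg) were exposed to fragment at 200 µM or vehicle for 3 h, then to Biotin-Ahx-Ub-VS at 0.5 µM final for 1 h, before NeutrAvidin enrichment of labelled DUBs, LysC and trypsin digestion, and diaPASEF LC-MS/MS.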

USP46 = USP46 (UniProt P62068)
Sequence of USP46 (P62068 whole entry): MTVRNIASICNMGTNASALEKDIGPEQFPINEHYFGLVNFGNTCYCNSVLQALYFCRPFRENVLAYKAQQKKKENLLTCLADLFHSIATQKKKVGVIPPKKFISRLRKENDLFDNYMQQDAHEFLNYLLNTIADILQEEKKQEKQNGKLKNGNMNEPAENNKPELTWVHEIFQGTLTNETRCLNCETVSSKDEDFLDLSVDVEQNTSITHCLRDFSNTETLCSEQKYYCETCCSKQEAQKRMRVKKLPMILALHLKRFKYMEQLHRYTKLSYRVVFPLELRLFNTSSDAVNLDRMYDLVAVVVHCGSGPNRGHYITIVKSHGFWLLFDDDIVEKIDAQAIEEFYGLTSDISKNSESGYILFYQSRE
Summary of the method: as §1

USP47 = target: T2, USP47 (UniProt Q96K76)
T2 sequence (whole entry): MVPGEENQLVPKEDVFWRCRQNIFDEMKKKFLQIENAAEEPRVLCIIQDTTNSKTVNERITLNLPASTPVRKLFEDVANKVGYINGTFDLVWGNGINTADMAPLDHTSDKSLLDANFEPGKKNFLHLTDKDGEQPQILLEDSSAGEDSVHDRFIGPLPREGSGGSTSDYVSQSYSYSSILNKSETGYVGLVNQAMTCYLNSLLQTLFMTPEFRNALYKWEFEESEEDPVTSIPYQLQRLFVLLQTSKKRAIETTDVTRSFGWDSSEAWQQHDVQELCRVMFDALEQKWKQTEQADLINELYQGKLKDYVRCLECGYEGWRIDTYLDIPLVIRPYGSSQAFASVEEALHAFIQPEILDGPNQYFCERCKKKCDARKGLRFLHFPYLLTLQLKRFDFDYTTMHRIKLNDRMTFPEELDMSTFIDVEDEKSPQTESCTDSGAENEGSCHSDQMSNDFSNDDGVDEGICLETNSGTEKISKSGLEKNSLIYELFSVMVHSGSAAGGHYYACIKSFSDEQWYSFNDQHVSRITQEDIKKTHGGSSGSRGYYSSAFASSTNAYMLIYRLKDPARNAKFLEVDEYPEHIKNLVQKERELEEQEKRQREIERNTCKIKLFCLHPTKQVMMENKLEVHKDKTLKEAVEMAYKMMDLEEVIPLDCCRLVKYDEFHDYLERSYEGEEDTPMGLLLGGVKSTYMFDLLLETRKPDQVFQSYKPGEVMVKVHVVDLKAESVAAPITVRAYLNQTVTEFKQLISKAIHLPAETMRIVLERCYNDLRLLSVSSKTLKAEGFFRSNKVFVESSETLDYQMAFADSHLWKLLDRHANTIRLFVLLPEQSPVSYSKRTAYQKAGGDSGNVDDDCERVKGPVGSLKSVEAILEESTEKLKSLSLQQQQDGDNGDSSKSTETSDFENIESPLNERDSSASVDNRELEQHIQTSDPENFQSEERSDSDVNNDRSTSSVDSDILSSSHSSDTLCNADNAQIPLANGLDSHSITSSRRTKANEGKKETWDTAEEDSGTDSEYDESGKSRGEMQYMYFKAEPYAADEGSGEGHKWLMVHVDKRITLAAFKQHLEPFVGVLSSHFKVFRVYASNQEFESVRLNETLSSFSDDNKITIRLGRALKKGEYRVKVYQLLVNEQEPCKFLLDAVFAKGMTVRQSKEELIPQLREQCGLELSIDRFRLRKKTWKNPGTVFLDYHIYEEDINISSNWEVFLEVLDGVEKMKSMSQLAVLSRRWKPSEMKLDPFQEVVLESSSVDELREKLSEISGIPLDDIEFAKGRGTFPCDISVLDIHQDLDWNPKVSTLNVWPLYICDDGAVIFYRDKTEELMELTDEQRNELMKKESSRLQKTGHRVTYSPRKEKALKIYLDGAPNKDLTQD
Summary of the method: as §1

USP48 = target: T3, USP48 (UniProt Q86UV5)
T3 sequence (whole entry): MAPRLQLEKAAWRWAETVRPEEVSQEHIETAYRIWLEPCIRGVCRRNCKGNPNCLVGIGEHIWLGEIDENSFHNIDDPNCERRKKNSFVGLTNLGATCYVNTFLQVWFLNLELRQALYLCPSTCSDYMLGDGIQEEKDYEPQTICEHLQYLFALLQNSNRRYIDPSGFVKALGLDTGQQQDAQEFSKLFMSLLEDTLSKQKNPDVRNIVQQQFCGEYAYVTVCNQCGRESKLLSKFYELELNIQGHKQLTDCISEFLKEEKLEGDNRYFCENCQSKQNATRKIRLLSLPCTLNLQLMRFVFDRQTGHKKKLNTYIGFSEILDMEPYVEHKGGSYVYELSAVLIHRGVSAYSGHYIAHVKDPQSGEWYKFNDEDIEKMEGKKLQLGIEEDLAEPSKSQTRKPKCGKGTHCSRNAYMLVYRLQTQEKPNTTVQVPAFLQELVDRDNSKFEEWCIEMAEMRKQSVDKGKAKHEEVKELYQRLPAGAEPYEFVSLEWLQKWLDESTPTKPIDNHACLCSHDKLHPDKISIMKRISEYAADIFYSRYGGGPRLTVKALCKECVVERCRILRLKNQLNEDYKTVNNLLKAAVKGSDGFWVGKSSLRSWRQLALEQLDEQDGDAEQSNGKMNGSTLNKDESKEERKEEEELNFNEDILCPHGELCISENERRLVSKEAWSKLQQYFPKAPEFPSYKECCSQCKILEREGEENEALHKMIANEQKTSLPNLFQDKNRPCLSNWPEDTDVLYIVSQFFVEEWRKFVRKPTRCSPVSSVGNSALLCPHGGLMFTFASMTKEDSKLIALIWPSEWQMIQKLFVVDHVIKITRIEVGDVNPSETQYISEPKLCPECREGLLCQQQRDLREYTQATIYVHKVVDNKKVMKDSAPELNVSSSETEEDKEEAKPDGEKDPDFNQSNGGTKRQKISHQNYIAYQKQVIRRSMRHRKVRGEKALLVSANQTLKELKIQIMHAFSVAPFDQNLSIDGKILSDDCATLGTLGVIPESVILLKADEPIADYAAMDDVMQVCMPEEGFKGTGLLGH
Summary of the method: as §1

USP5 = target: T4, USP5 (UniProt P45974)
T4 sequence (whole entry): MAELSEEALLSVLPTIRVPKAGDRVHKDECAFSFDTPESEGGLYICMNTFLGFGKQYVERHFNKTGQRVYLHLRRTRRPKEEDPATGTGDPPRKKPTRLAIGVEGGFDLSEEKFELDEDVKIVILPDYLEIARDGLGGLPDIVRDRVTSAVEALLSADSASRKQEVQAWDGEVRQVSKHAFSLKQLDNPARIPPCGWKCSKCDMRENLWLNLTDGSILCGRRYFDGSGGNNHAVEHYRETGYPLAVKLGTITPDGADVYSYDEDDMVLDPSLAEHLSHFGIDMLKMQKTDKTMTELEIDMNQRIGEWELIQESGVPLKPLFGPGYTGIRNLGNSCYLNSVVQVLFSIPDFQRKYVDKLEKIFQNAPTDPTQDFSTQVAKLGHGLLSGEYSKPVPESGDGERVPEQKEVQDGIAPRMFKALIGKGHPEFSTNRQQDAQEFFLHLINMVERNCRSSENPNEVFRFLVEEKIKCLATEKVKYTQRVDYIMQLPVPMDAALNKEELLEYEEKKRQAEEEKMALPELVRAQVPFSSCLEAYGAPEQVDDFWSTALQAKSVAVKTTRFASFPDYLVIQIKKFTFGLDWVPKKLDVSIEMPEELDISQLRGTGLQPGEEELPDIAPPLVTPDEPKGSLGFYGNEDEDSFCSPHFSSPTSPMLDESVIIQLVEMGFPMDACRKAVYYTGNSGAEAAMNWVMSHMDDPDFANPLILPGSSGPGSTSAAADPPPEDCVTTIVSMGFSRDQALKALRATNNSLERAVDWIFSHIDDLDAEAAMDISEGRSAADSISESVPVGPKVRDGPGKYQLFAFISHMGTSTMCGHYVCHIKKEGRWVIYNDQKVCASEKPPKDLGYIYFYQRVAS
Summary of the method: as §1

USP54 = USP54 (UniProt Q70EL1)
Summary of the method: as §1

USP7 = USP7 (UniProt Q93009)
Sequence of USP7 (Q93009 whole entry, looked up): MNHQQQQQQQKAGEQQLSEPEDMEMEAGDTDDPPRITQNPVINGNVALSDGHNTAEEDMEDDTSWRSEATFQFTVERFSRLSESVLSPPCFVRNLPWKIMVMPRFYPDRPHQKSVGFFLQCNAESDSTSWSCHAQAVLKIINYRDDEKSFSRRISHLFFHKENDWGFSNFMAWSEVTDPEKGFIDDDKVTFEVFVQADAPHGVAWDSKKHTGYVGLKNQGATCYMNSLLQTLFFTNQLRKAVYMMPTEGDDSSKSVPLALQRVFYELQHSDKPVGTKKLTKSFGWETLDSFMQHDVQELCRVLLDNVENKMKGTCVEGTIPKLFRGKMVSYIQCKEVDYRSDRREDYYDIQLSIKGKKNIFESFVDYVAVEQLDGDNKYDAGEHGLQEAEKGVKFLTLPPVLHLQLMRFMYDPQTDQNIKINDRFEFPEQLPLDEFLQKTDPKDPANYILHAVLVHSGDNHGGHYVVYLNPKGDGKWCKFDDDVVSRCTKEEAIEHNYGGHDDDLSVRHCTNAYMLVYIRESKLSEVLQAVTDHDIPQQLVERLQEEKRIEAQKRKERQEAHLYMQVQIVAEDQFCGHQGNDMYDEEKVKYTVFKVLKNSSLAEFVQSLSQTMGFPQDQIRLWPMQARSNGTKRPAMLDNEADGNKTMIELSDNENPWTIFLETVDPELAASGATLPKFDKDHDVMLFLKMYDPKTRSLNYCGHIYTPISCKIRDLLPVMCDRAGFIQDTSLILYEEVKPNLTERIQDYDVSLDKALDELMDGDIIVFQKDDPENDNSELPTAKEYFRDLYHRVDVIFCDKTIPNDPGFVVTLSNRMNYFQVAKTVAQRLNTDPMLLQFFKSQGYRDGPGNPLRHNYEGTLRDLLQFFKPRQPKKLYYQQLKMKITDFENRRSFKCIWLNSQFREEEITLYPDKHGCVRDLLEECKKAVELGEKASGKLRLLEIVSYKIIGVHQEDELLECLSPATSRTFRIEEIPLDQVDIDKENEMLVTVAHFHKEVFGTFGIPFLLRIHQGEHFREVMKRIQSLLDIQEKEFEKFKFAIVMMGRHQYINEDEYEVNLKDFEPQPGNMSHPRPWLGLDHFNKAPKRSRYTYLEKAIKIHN
Summary of the method: as §1

USP8 = target: T5, USP8 (UniProt P40818)
T5 sequence (whole entry): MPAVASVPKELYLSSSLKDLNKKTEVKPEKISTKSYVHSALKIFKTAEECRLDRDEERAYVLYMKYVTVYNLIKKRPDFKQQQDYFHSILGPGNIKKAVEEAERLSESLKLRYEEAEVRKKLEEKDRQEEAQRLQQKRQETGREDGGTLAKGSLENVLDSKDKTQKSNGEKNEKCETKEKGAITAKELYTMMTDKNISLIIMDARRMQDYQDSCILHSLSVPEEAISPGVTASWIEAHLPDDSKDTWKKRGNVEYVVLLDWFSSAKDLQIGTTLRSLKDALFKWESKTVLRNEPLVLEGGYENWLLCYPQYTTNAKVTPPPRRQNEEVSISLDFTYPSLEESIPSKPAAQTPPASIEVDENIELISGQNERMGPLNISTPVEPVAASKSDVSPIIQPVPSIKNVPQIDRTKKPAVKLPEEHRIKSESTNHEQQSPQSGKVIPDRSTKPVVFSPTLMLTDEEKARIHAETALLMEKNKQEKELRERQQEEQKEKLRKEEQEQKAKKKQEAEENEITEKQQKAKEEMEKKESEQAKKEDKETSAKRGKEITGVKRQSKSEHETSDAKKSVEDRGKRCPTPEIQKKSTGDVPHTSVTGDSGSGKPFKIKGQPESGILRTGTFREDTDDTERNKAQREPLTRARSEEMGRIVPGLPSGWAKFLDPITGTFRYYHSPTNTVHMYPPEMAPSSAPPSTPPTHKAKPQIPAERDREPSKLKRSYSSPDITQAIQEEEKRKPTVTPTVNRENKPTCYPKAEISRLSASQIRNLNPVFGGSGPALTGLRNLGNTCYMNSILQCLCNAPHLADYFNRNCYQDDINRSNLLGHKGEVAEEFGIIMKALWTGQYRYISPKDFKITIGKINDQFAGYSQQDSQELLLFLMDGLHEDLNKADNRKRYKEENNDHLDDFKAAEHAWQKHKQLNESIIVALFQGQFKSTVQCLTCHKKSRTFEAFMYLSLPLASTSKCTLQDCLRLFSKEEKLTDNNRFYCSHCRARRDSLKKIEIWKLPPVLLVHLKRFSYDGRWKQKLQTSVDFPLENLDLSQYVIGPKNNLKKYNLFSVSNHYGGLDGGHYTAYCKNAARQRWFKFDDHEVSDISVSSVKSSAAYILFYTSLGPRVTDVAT
Summary of the method: as §1

USP9X = USP9X (UniProt Q93008)
Sequence of USP9X (Q93008 whole entry): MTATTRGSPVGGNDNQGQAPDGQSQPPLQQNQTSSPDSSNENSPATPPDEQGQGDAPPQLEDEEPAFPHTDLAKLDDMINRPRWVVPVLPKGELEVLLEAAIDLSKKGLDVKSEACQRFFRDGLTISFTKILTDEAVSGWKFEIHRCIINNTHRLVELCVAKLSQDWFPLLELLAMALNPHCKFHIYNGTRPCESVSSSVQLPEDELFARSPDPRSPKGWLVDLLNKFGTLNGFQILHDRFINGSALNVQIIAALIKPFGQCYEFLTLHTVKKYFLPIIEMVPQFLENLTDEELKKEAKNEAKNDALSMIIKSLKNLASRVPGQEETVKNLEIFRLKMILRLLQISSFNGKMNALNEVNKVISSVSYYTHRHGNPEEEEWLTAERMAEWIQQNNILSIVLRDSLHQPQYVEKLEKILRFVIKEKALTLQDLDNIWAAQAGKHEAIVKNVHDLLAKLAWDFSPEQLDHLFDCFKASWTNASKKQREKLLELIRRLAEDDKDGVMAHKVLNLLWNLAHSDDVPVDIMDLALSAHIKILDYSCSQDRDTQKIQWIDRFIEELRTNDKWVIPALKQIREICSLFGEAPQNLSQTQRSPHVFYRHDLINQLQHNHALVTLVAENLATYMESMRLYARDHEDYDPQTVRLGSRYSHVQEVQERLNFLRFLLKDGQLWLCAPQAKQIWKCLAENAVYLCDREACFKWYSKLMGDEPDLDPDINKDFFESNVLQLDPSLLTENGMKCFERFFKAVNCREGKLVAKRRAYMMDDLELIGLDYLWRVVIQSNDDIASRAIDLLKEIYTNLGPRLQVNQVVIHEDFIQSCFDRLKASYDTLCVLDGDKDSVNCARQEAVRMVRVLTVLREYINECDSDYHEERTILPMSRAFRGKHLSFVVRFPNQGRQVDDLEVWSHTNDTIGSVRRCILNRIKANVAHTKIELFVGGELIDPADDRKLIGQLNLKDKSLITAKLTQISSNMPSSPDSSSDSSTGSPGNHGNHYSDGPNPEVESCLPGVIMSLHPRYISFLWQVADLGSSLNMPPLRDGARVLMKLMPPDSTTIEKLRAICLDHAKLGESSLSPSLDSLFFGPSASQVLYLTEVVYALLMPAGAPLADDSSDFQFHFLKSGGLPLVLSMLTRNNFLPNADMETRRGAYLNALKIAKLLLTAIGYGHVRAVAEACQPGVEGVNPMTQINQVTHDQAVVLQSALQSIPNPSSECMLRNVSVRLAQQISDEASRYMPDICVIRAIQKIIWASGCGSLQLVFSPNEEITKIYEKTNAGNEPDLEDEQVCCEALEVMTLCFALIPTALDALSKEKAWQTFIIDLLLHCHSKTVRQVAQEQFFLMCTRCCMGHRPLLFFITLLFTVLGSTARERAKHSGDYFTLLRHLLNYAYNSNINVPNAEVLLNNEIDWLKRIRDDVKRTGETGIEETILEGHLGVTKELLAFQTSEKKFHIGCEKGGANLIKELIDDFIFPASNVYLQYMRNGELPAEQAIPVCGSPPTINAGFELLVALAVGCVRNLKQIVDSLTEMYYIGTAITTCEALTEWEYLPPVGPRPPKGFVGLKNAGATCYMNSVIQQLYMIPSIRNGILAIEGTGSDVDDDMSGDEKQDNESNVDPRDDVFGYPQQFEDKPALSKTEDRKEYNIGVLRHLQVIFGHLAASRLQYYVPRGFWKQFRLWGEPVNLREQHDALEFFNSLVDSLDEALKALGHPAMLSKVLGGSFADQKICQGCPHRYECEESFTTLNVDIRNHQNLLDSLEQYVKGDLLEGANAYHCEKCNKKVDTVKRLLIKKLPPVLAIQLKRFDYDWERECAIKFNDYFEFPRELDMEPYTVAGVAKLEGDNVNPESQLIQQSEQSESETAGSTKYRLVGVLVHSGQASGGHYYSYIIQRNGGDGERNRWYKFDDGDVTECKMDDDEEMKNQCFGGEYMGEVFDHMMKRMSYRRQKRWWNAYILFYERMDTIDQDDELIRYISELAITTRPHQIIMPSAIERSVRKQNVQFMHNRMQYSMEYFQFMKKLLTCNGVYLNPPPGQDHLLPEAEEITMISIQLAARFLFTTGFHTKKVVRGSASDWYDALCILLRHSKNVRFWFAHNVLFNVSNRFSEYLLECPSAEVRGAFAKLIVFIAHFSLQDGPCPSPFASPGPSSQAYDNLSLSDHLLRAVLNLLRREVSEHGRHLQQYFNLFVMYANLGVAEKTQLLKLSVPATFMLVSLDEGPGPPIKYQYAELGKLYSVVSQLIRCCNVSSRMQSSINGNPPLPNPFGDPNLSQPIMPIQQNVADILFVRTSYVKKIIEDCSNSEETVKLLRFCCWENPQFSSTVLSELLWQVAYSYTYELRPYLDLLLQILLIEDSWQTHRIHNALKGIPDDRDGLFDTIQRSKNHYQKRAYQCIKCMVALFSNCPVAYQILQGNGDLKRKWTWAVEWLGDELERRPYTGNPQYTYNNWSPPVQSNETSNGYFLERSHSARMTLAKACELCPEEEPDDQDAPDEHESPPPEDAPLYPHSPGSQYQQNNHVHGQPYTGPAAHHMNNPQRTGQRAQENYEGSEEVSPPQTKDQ
Summary of the method: as §1

UniProt O00487 = target: UniProt O00487
Sequence of UniProt O00487 (O00487 whole entry): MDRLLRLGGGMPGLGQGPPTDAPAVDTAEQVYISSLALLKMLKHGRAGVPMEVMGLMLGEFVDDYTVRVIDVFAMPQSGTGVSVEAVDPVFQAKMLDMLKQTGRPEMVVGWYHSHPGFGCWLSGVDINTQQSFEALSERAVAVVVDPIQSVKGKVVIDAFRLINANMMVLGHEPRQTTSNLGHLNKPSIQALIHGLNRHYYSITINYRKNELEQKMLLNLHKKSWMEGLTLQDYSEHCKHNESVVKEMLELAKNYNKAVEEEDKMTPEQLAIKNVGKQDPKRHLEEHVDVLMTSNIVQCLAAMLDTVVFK
Summary of the method: as §1

Measured: log2 ratio of Biotin-Ahx-Ub-VS probe labelling

Cc1cc(C2CCCN2C(=O)CCl)nn1C.Cl (stereo not given)
inactive: USP42 0.512 | USP46 -0.144 | USP47 -0.308 | USP48 -0.159 | USP5 -0.0636 | USP54 -0.39 | USP7 -0.329 | USP8 -0.274 | USP9X -0.131 | UniProt O00487 -0.229

From the supplement of paper PMC11732987, “Enantioselective OTUD7B fragment discovery through chemoproteomics screening and high-throughput optimisation” (Communications Chemistry, 2025)
